Laboratory results reported in the supplement of paper PMC12645437, “Orthogonal IMiD-Degron Pairs Induce Selective Protein Degradation in Cells” (ACS Chemical Biology, 2025).
In all, about 8,300 sequences were measured (“log2 fold change of degron read counts, EGFP-low vs EGFP+ sorted cells (limma voom), compound-induced degradation”: median about -1.1, highest 2% from about 3.2 on). The sample as a whole holds a higher share of the highest values than the screen did.

T1: CRBN, Q96SW2
T1 chain: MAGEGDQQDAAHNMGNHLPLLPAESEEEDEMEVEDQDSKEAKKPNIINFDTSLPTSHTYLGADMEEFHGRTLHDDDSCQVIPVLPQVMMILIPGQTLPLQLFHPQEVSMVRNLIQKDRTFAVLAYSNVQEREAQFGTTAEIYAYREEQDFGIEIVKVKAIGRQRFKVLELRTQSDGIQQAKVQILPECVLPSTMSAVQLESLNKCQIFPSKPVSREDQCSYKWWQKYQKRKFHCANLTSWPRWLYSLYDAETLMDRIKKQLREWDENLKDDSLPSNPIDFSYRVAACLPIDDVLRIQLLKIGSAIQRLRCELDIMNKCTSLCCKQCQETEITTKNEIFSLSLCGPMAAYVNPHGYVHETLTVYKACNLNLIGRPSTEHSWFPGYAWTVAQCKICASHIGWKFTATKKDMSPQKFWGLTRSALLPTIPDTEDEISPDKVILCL


Target: T1, CRBN, Q96SW2
Test: log2 fold change of degron read counts, EGFP-low vs EGFP+ sorted cells (limma voom), compound-induced degradation; higher = more compound-induced degradation of the degron-EGFP fusion; degrons are variants of IKZF1/3 zinc finger 2; compound dose not given here
Conditions: Jurkat, 18 h
[1] = compound: compound 19 (5-tert-butyl-thalidomide)
[2] = compound: compound 22 (5-morpholino-thalidomide)
[3] = compound: compound 33 (diphenyl IMiD analogue)
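Also: pooled lentiviral library of zinc finger degron-EGFP fusions in mCherry-positive Jurkat cells, FACS-sorted after compound exposure, with degron abundance counted by next-generation sequencing.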

Sequence | log2 fold change of degron read counts [1] | log2 fold change of degron read counts [2] | log2 fold change of degron read counts [3] | log2 fold change of degron read counts (compound: thalidomide)
FICPICGHQFTQKGNLLRHIKL [46F_47I_49P_50I_52G_53H_54Q_55F_67L_, Q9UKT9] | -2.44 | -2.12 | -1.5 | -1.12
FGCDVCGAMFTQKGNLLRHIKL [46F_47G_49D_50V_52G_53A_54M_55F_67L_, Q9UKT9] | 0.868 | -0.562 | -0.229 | -1.8
FTCPICGREFTQKGNLLRHIKL [46F_47T_49P_50I_52G_53R_54E_55F_67L_, Q9UKT9] | -1.73 | -0.622 | -0.517 | 0.583
FLCNQCGHMFTQKGNLLRHIKL [46F_47L_49N_50Q_52G_53H_54M_55F_67L_, Q9UKT9] | -2.55 | -2.97 | -3.4 | -2.9
FKCEQCGAQFTQKGNLLRHIKL [46F_47K_49E_50Q_52G_53A_54Q_55F_67L_, Q9UKT9] | -2.76 | -3.28 | -3.17 | -2.41
FSCPICGHEFTQKGNLLRHIKL [46F_47S_49P_50I_52G_53H_54E_55F_67L_, Q9UKT9] | -2.38 | -3.52 | -2.42 | -2.6
LICNQCGFPCTQKGNLLRHIKL [46L_47I_49N_50Q_52G_53F_54P_55C_67L_, Q9UKT9] | -2.14 | -2.53 | -2.15 | -1.65
FMCNICGAWFTQKGNLLRHIKL [46F_47M_49N_50I_52G_53A_54W_55F_67L_, Q9UKT9] | -1.88 | -2.01 | -0.0323 | -1.08
FACEICGAEFTQKGNLLRHIKL [46F_47A_49E_50I_52G_53A_54E_55F_67L_, Q9UKT9] | 2.52 | 1.11 | -1.05 | -0.214
FNCEICGAEFTQKGNLLRHIKL [46F_47N_49E_50I_52G_53A_54E_55F_67L_, Q9UKT9] | 1.62 | -0.794 | -0.586 | -0.166
FQCEICGAEFTQKGNLLRHIKL [46F_47Q_49E_50I_52G_53A_54E_55F_67L_, Q9UKT9] | 1.15 | 1.54 | 1.73 | 3.53
FCCEICGAEFTQKGNLLRHIKL [46F_47C_49E_50I_52G_53A_54E_55F_67L_, Q9UKT9] | 1.77 | 1.26 | 0.921 | 1.54
FRCEICGAEFTQKGNLLRHIKL [46F_47R_49E_50I_52G_53A_54E_55F_67L_, Q9UKT9] | -0.6 | -0.629 | 1.71 | 1.31
FYCEICGAEFTQKGNLLRHIKL [46F_47Y_49E_50I_52G_53A_54E_55F_67L_, Q9UKT9] | 3.55 | 3.26 | 2.06 | 0.377
FTCDVCGATFTQKGNLLRHIKL [46F_47T_49D_50V_52G_53A_54T_55F_67L_, Q9UKT9] | -1.33 | 0.301 | 0.357 | 0.358
FHCPICGRLFTQKGNLLRHIKL [46F_47H_49P_50I_52G_53R_54L_55F_67L_, Q9UKT9] | -0.285 | -0.232 | 0.531 | -0.155
FMCEICGAAFTQKGNLLRHIKL [46F_47M_49E_50I_52G_53A_54A_55F_67L_, Q9UKT9] | 2.64 | 2.45 | 3.19 | 2.46
FHCEICGAAFTQKGNLLRHIKL [46F_47H_49E_50I_52G_53A_54A_55F_67L_, Q9UKT9] | 3.24 | 3 | 1.87 | 0.773
FWCEICGAAFTQKGNLLRHIKL [46F_47W_49E_50I_52G_53A_54A_55F_67L_, Q9UKT9] | 3.77 | 3.83 | 2.67 | 1.57
FDCEICGAAFTQKGNLLRHIKL [46F_47D_49E_50I_52G_53A_54A_55F_67L_, Q9UKT9] | 2.61 | 0.418 | 0.792 | 1.38
FFCEICGAAFTQKGNLLRHIKL [46F_47F_49E_50I_52G_53A_54A_55F_67L_, Q9UKT9] | 3.55 | 3.64 | 2.55 | 1.87
FECEICGAAFTQKGNLLRHIKL [46F_47E_49E_50I_52G_53A_54A_55F_67L_, Q9UKT9] | 2.86 | -0.833 | 2.05 | 2.53
FRCEICGAAFTQKGNLLRHIKL [46F_47R_49E_50I_52G_53A_54A_55F_67L_, Q9UKT9] | 2.72 | 2.37 | 2.62 | 2.49
FACEICGAAFTQKGNLLRHIKL [46F_47A_49E_50I_52G_53A_54A_55F_67L_, Q9UKT9] | 3.9 | 3.03 | 1.11 | 1.38
FLCEICGAAFTQKGNLLRHIKL [46F_47L_49E_50I_52G_53A_54A_55F_67L_, Q9UKT9] | 2.02 | 0.295 | 1.47 | 1.59
FGCEICGAAFTQKGNLLRHIKL [46F_47G_49E_50I_52G_53A_54A_55F_67L_, Q9UKT9] | 3.04 | 2.59 | 2.15 | 1.39
FACPICGALFTQKGNLLRHIKL [46F_47A_49P_50I_52G_53A_54L_55F_67L_, Q9UKT9] | 1.68 | -0.526 | 0.427 | -0.353
FRCNICGAVFTQKGNLLRHIKL [46F_47R_49N_50I_52G_53A_54V_55F_67L_, Q9UKT9] | -1.72 | -0.828 | 0.967 | 0.628
